Among all 52,000 compounds or so, about 4,300 (8.3%) were called active. The list comes from a sample in which actives are over-represented; it also holds similar structures and randomly drawn compounds. A number with no mark means an inactive call. Cut-off read from the data, not from the text of the source: active = survival mostly below about 52% (no sharp cut-off); inactive = mostly above about 56%.

We go through 29 molecules from PubChem BioAssay AID463173 (ICCB-Longwood Screening Facility, Harvard Medical School, 2010).

In this assay the test system is DeltatarO mutant. The assay is described as follows: growth inhibition of S. aureus wild type versus tarO mutant, primary screen, teichoic acid synthesis inhibitors, RN4220, OD600 (AID 463173). The settings on record: OD600, 18 h, stronger effect = lower value, screened at 18.75 µg/mL (by protocol).
Regarding `Cc1cccc(NC(=O)C(=O)NCC(c2cccnc2)N2CCc3ccccc32)c1C` (centres undefined), the survival is 53%. The result for `Cc1ccc(C(=O)c2cn(Cc3ccccc3)c3ccccc3c2=O)cc1` reads 75%. In the case of `Cc1ccc(-c2nc3ccccn3c2Nc2c(C)cccc2C)o1`, the survival is -2% (active).

For the molecule `O=C(CSCn1nnc2c(=O)[nH]c(Cc3ccc(F)cc3)nc21)Nc1cccc(C(F)(F)F)c1`, the survival was 64%. The result for `COc1ccccc1CNC(=O)c1ccc2c(c1)nc(C)n2-c1cccc(C)c1` reads 74%; that for `CCOc1ccc(-n2c(C)nc3cc(C(=O)NCCC4=CCCCC4)ccc32)cc1`, -4% (active); that for `COc1ccc(NC(=O)c2oc3c(c2C)-c2nn(Cc4ccccc4Cl)cc2CC3)cc1OC`, 53% (active).

On to `O=C(Nc1ccc2nn(-c3ccccc3)nc2c1)c1ccc(-c2cccc(Cl)c2)o1`, for which the survival was 105%.

Take `Cc1ccc2oc(=O)n(CCNC(=O)Nc3ccc(Cl)cc3)c2c1`: the survival is 72%. For the molecule `COc1cc2c(cc1NC(=O)COc1cc(C)cc(C)c1)oc1ccccc12`, the survival was 59%.

Consider `CCOc1ccc(-c2cnc(NCc3cccc(Cl)c3)n2C)cc1`, for which the survival was 30% (active). The result for `O=C(Nc1ccccc1O)c1csc2c1CCCC2` reads 80%; that for `Clc1ccc2nc(NCc3ccccc3)c3nncn3c2c1`, 96%; that for `Cc1ccc(C)c(N2CCN(C(=O)CCc3nnc4n(C)c(=O)c5ccccc5n34)CC2)c1`, 95%. The result for `COc1cc(OC)c(NC(=O)CCc2c(C)nc3ncnn3c2C)cc1Cl` reads 97%; that for `O=C(O)c1c2c(nc3ccc(S(=O)(=O)N4CCC(C(=O)NCc5ccc(Cl)cc5)CC4)cc13)CCCC2`, 90%.

Take `Cc1ccc(CNCc2cccn2-c2nnc(N3CCCC3)s2)cc1`: the survival was 86%. The result for `CCOc1ccc(CNC(=O)c2cnc3sc(N4CCC(C)CC4)nn3c2=O)cc1OC` reads 74%. With `Cc1ccc(C(=O)Nc2ccc3oc(-c4cccnc4)nc3c2)c(Cl)c1`, the survival was 88%. The result for `COc1ccc(OCc2ccc(-c3nc(C#N)c(N4CCN(C)CC4)o3)o2)cc1` reads 52%; that for `COc1ccc2nc(N(Cc3cccnc3)C(=O)c3ccco3)sc2c1`, 101%; that for `CCOC(=O)c1c(C)[nH]c(C)c1S(=O)(=O)N1CCC(C(=O)Nc2ccc(OCC)cc2)CC1`, -1% (active). Consider `CCNC1CC(=O)N(c2ccc(C(=O)OCC)cc2)C1=O` (centres undefined), for which the survival was 112%. Take `Cc1cc(C)c2c(CC(=O)Nc3cc(C(F)(F)F)ccc3Cl)coc2c1`: the survival is 66%.

As to `Cc1ccc(NC(=O)CN2C=NS(=O)(=O)c3ccccc32)cc1`, the survival is 76%.

As to `CCC(CC)C(=O)Nc1nnc(C(C)(C)C)s1`, the survival was 95%.

Turning to `COc1ccc(-c2nc(S(=O)(=O)c3ccc(Cl)cc3)c(NCc3ccccc3)o2)cc1`, the survival was 136%. For `CCc1ccc(NC(=O)CSc2nc(C)cc(COC)c2C#N)cc1` the value was 84%. For `CCn1c(=O)c2cc(C(=O)NCCc3ccc(OC)c(OC)c3)sc2c2ccccc21` the value was 42% (active).
